Results taken from PubChem BioAssay (NCI).
Compounds without any hit were thinned out: in the full panel of roughly 79,000, 15% have a hit. Unmarked numbers belong to inactive results. Active and inactive are the calls of the source. Rule as the data show it: active = growth inhibition above about 70%; inactive = the rest.

How the values were obtained:
[1] = NCI Yeast Anticancer Drug Screen. Data for the rad52 strain (AID 147);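 also: 0% = growth of vehicle-treated control cultures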; settings: S. cerevisiae rad52 mutant growth inhibition, stronger effect = higher value
Outline: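 Vehicle-treated cultures served as the reference for growth inhibition of compound-exposed yeast bearing a DNA repair mutation.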

[2] = NCI Yeast Anticancer Drug Screen. Data for the wt1 strain (AID 149);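 also: 0% = growth of vehicle-treated wt1 cultures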; settings: S. cerevisiae wt1 strain (SPY 50644) growth inhibition, stronger effect = higher value
Outline: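 Growth inhibition read against vehicle controls after compound exposure of the wt1 yeast strain.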

[3] = NCI Yeast Anticancer Drug Screen. Data for the rad50EPP+ strain (AID 151);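 also: 0% = growth of vehicle-treated control cultures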; settings: S. cerevisiae rad50 mutant strain, stronger effect = higher value
Outline: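 In this screen, rad50EPP+ yeast were exposed to compounds. Growth inhibition was scored against vehicle-treated controls.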

[4] = NCI Yeast Anticancer Drug Screen. Data for the mgt1 strain (AID 153); settings: S. cerevisiae mgt1 mutant growth inhibition, stronger effect = higher value
Outline: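 mgt1 strain exposed; growth vs vehicle control recorded as inhibition.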

[5] = NCI Yeast Anticancer Drug Screen. Data for the rad50 strain (AID 155);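 also: 0% = growth of vehicle-only cultures of the same strain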; settings: S. cerevisiae rad50 strain growth inhibition, stronger effect = higher value
Outline: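 Readout: growth inhibition relative to vehicle-treated cultures. Compound exposure was carried out in a genetically defined yeast strain deficient in DNA damage repair.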

[6] = NCI Yeast Anticancer Drug Screen. Data for the mec2-1 strain (AID 157); settings: S. cerevisiae mec2-1 strain, stronger effect = higher value
Outline: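 Vehicle-treated cultures served as reference for growth inhibition of compound-exposed mec2-1 yeast.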

[7] = NCI Yeast Anticancer Drug Screen. Data for the rad14 strain (AID 159);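 also: 0% = growth of vehicle-treated control cultures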; settings: S. cerevisiae rad14 strain growth inhibition, stronger effect = higher value
Outline: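 Growth inhibition vs vehicle controls; genetically altered yeast strain (DNA damage repair defect) treated with test compounds.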

[8] = NCI Yeast Anticancer Drug Screen. Data for the sgs1 mgt1 strain (AID 161);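 also: 0% = growth of cultures given vehicle only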; settings: S. cerevisiae sgs1 mgt1 strain, stronger effect = higher value
Outline: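 Mutant yeast exposed to compound; growth scored against vehicle-only wells.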

[9] = NCI Yeast Anticancer Drug Screen. Data for the CLN2oe strain (AID 163);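 also: 0% = growth of vehicle-only control cultures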; settings: S. cerevisiae CLN2oe strain, stronger effect = higher value
Outline: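 Inhibition relative to vehicle-treated yeast is reported. Cells: strain with genetic alteration in cell-cycle control, grown with compound.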

[10] = NCI Yeast Anticancer Drug Screen. Data for the cln2 rad14 strain (AID 165);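 also: 0% = growth equal to vehicle treated cultures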; settings: S. cerevisiae cln2 rad14 strain, stronger effect = higher value
Outline: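 Each compound was tested on cln2 rad14 yeast. Inhibition of growth was calculated against vehicle-exposed controls.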

[11] = NCI Yeast Anticancer Drug Screen. Data for the bub3 strain (AID 167); settings: S. cerevisiae bub3 mutant strain, stronger effect = higher value
Outline: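 Readout: yeast growth inhibition, expressed relative to vehicle-only wells. The test organism is a mutant strain from a panel with lesions in DNA repair or checkpoint genes.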

[12] = NCI Yeast Anticancer Drug Screen. Data for the wt2 strain (AID 169);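 also: 0% = growth of vehicle-treated yeast cultures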; settings: S. cerevisiae wt2 strain growth inhibition, stronger effect = higher value
Outline: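 Inhibition of yeast growth was determined after compound treatment, normalised to controls receiving only vehicle.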

[13] = NCI Yeast Anticancer Drug Screen. Data for the mlh1 strain (AID 171);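 also: 0% = growth of vehicle-treated control cultures of the same strain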; settings: S. cerevisiae mlh1 strain growth inhibition, stronger effect = higher value
Outline: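 Vehicle-normalised growth inhibition of a repair- or checkpoint-altered yeast strain following compound treatment.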

[14] = NCI Yeast Anticancer Drug Screen. Data for the sgs1 strain (AID 173);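 also: 0% = growth of vehicle-only control cultures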; settings: S. cerevisiae sgs1 mutant, stronger effect = higher value
Outline: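 Screen format: yeast with repair or checkpoint alterations, compound exposure, growth read relative to vehicle.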

[15] = NCI Yeast Anticancer Drug Screen. Data for the mlh1 rad18 strain (AID 175); settings: S. cerevisiae mlh1 rad18 strain growth inhibition, stronger effect = higher value
Outline: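 Vehicle-treated cultures served as the reference for growth inhibition in a yeast strain carrying DNA damage repair alterations exposed to each compound.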

[16] = NCI Yeast Anticancer Drug Screen. Data for the rad18 strain (AID 177); settings: S. cerevisiae rad18 mutant growth inhibition, stronger effect = higher value
Outline: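 Test articles were incubated with altered yeast defective in DNA damage repair. Results are given as inhibition of growth versus vehicle.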

[17] = at 5.0 µM (retest, dose inferred, filed as 0.5)
[18] = at 50.0 µM (retest, dose inferred, filed as 5.0)

## CCN(CC)CCNc1ccc2ncn3c4ccc(O)cc4c(=O)c1c23
[1]; at 1.2 µM
  growth inhibition: 9%
[1]; at 3.7 µM
  growth inhibition: 28%
[1]; at 11.0 µM
  growth inhibition: 56%
[1]; at 33.0 µM
  growth inhibition: 75% (active)
[1]; at 100.0 µM
  growth inhibition: 85% (active)
[2]; at 1.2 µM
  growth inhibition: 0%
[2]; at 3.7 µM
  growth inhibition: -2%
[2]; at 11.0 µM
  growth inhibition: -4%
[2]; at 33.0 µM
  growth inhibition: -2%
[2]; at 100.0 µM
  growth inhibition: 1%
[3]; at 1.2 µM
  growth inhibition: -1%
[3]; at 3.7 µM
  growth inhibition: 6%
[3]; at 11.0 µM
  growth inhibition: 13%
[3]; at 33.0 µM
  growth inhibition: 26%
[3]; at 100.0 µM
  growth inhibition: 39%
[4]; at 1.2 µM
  growth inhibition: -3%
[4]; at 3.7 µM
  growth inhibition: -6%
[4]; at 11.0 µM
  growth inhibition: -1%
[4]; at 33.0 µM
  growth inhibition: 1%
[4]; at 100.0 µM
  growth inhibition: 1%
[5]; at 1.2 µM
  growth inhibition: 13%
[5]; at 3.7 µM
  growth inhibition: 32%
[5]; [17]
  growth inhibition: 65%
[5]; at 11.0 µM
  growth inhibition: 65%
[5]; at 33.0 µM
  growth inhibition: 81% (active)
[5]; [18]
  growth inhibition: 65%
[5]; at 50.0 µM
  growth inhibition: -6.6%
[5]; at 100.0 µM
  growth inhibition: 87% (active)
[6]; at 1.2 µM
  growth inhibition: -3%
[6]; at 3.7 µM
  growth inhibition: -3%
[6]; [17]
  growth inhibition: 18%
[6]; at 11.0 µM
  growth inhibition: -2%
[6]; at 33.0 µM
  growth inhibition: 4%
[6]; [18]
  growth inhibition: 18%
[6]; at 50.0 µM
  growth inhibition: 3.05%
[6]; at 100.0 µM
  growth inhibition: 22%
[7]; at 1.2 µM
  growth inhibition: 2%
[7]; at 3.7 µM
  growth inhibition: -1%
[7]; at 11.0 µM
  growth inhibition: 3%
[7]; at 33.0 µM
  growth inhibition: 3%
[7]; at 100.0 µM
  growth inhibition: 6%
[8]; [17]
  growth inhibition: 13%
[8]; [18]
  growth inhibition: 13%
[8]; at 50.0 µM
  growth inhibition: -33.6%
[9]; at 1.2 µM
  growth inhibition: -4%
[9]; at 3.7 µM
  growth inhibition: 1%
[9]; at 11.0 µM
  growth inhibition: 0%
[9]; at 33.0 µM
  growth inhibition: 2%
[9]; at 100.0 µM
  growth inhibition: -1%
[10]; [17]
  growth inhibition: 18%
[10]; [18]
  growth inhibition: 18%
[10]; at 50.0 µM
  growth inhibition: 19.9%
[11]; at 1.2 µM
  growth inhibition: -7%
[11]; at 3.7 µM
  growth inhibition: -9%
[11]; [17]
  growth inhibition: 30%
[11]; at 11.0 µM
  growth inhibition: 3%
[11]; at 33.0 µM
  growth inhibition: 4%
[11]; [18]
  growth inhibition: 30%
[11]; at 50.0 µM
  growth inhibition: 8.45%
[11]; at 100.0 µM
  growth inhibition: -11%
[12]; at 1.2 µM
  growth inhibition: -1%
[12]; at 3.7 µM
  growth inhibition: 1%
[12]; at 11.0 µM
  growth inhibition: -3%
[12]; at 33.0 µM
  growth inhibition: 1%
[12]; at 100.0 µM
  growth inhibition: -2%
[13]; at 1.2 µM
  growth inhibition: -5%
[13]; at 3.7 µM
  growth inhibition: -4%
[13]; at 11.0 µM
  growth inhibition: -2%
[13]; at 33.0 µM
  growth inhibition: -5%
[13]; at 100.0 µM
  growth inhibition: 10%
[14]; at 1.2 µM
  growth inhibition: -4%
[14]; at 3.7 µM
  growth inhibition: -6%
[14]; at 11.0 µM
  growth inhibition: -6%
[14]; at 33.0 µM
  growth inhibition: -4%
[14]; at 100.0 µM
  growth inhibition: -1%
[15]; [17]
  growth inhibition: 25%
[15]; [18]
  growth inhibition: 25%
[15]; at 50.0 µM
  growth inhibition: 64.7%
[16]; at 1.2 µM
  growth inhibition: 0%
[16]; at 3.7 µM
  growth inhibition: -4%
[16]; at 11.0 µM
  growth inhibition: -11%
[16]; at 33.0 µM
  growth inhibition: -8%
[16]; at 100.0 µM
  growth inhibition: -14%

## COc1cc(OC)c(CSCC(NC(=O)OCC2c3ccccc3-c3ccccc32)C(=O)O)c(OC)c1 (stereo unspecified)
[1]; at 1.2 µM
  growth inhibition: 0%
[1]; at 3.7 µM
  growth inhibition: 5%
[1]; at 11.0 µM
  growth inhibition: 48%
[1]; at 33.0 µM
  growth inhibition: 97% (active)
[1]; at 100.0 µM
  growth inhibition: 98% (active)
[2]; at 1.2 µM
  growth inhibition: 1%
[2]; at 3.7 µM
  growth inhibition: 9%
[2]; at 11.0 µM
  growth inhibition: 55%
[2]; at 33.0 µM
  growth inhibition: 96% (active)
[2]; at 100.0 µM
  growth inhibition: 99% (active)
[3]; at 1.2 µM
  growth inhibition: -2%
[3]; at 3.7 µM
  growth inhibition: -2%
[3]; at 11.0 µM
  growth inhibition: -1%
[3]; at 33.0 µM
  growth inhibition: 0%
[3]; at 100.0 µM
  growth inhibition: -3%
[4]; at 1.2 µM
  growth inhibition: -2%
[4]; at 3.7 µM
  growth inhibition: 8%
[4]; at 11.0 µM
  growth inhibition: 52%
[4]; at 33.0 µM
  growth inhibition: 97% (active)
[4]; at 100.0 µM
  growth inhibition: 98% (active)
[5]; at 1.2 µM
  growth inhibition: -6%
[5]; at 3.7 µM
  growth inhibition: -9%
[5]; [17]
  growth inhibition: 15%
[5]; at 11.0 µM
  growth inhibition: 43%
[5]; at 33.0 µM
  growth inhibition: 94% (active)
[5]; [18]
  growth inhibition: 99% (active)
[5]; at 50.0 µM
  growth inhibition: 98.6% (active)
[5]; at 100.0 µM
  growth inhibition: 98% (active)
[6]; at 1.2 µM
  growth inhibition: 2%
[6]; at 3.7 µM
  growth inhibition: 11%
[6]; [17]
  growth inhibition: 12%
[6]; at 11.0 µM
  growth inhibition: 55%
[6]; at 33.0 µM
  growth inhibition: 96% (active)
[6]; [18]
  growth inhibition: 99% (active)
[6]; at 50.0 µM
  growth inhibition: 99.2% (active)
[6]; at 100.0 µM
  growth inhibition: 98% (active)
[7]; at 1.2 µM
  growth inhibition: -2%
[7]; at 3.7 µM
  growth inhibition: 10%
[7]; at 11.0 µM
  growth inhibition: 68%
[7]; at 33.0 µM
  growth inhibition: 96% (active)
[7]; at 100.0 µM
  growth inhibition: 99% (active)
[8]; [17]
  growth inhibition: -4%
[8]; [18]
  growth inhibition: 98% (active)
[8]; at 50.0 µM
  growth inhibition: 99% (active)
[9]; at 1.2 µM
  growth inhibition: 0%
[9]; at 3.7 µM
  growth inhibition: 13%
[9]; at 11.0 µM
  growth inhibition: 68%
[9]; at 33.0 µM
  growth inhibition: 99% (active)
[9]; at 100.0 µM
  growth inhibition: 98% (active)
[10]; [17]
  growth inhibition: 52%
[10]; [18]
  growth inhibition: 99% (active)
[10]; at 50.0 µM
  growth inhibition: 98.4% (active)
[11]; at 1.2 µM
  growth inhibition: 0%
[11]; at 3.7 µM
  growth inhibition: 10%
[11]; [17]
  growth inhibition: 3%
[11]; at 11.0 µM
  growth inhibition: 61%
[11]; at 33.0 µM
  growth inhibition: 95% (active)
[11]; [18]
  growth inhibition: 99% (active)
[11]; at 50.0 µM
  growth inhibition: 99.2% (active)
[11]; at 100.0 µM
  growth inhibition: 98% (active)
[12]; at 1.2 µM
  growth inhibition: -1%
[12]; at 3.7 µM
  growth inhibition: 6%
[12]; at 11.0 µM
  growth inhibition: 58%
[12]; at 33.0 µM
  growth inhibition: 98% (active)
[12]; at 100.0 µM
  growth inhibition: 98% (active)
[13]; at 1.2 µM
  growth inhibition: 3%
[13]; at 3.7 µM
  growth inhibition: 9%
[13]; at 11.0 µM
  growth inhibition: 62%
[13]; at 33.0 µM
  growth inhibition: 97% (active)
[13]; at 100.0 µM
  growth inhibition: 98% (active)
[14]; at 1.2 µM
  growth inhibition: 1%
[14]; at 3.7 µM
  growth inhibition: 9%
[14]; at 11.0 µM
  growth inhibition: 45%
[14]; at 33.0 µM
  growth inhibition: 95% (active)
[14]; at 100.0 µM
  growth inhibition: 98% (active)
[15]; [17]
  growth inhibition: 5%
[15]; [18]
  growth inhibition: 99% (active)
[15]; at 50.0 µM
  growth inhibition: 98.4% (active)
[16]; at 1.2 µM
  growth inhibition: 0%
[16]; at 3.7 µM
  growth inhibition: 8%
[16]; at 11.0 µM
  growth inhibition: 36%
[16]; at 33.0 µM
  growth inhibition: 96% (active)
[16]; at 100.0 µM
  growth inhibition: 97% (active)
